# In PubChem BioAssay (EPA / NIEHS):
# Records with an inconclusive call do not appear. The source made the active and inactive calls. Rule for the calls: active = hit-call score of the fitted dose curve at least 0.9, where 1 is the maximum; inconclusive = response in the unintended direction; inactive = score below 0.9.
# What was measured:
# [1] = biological target: human Matrix Metalloproteinase-9 (MMP9), MMP9 (gene 4318) (UniProt P14780); test: NVS_ENZ_hMMP9: NovaScreen (NVS) Enzymatic Assay for human Matrix Metalloproteinase-9 (MMP9) (AID 2283190);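 note: cell-free recombinant MMP9 protease activity read by fluorescent substrate signal; active means inhibition seen as loss of fluorescence signal versus DMSO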
# Chain of human Matrix Metalloproteinase-9 (MMP9), MMP9 (gene 4318) (P14780 whole entry, looked up): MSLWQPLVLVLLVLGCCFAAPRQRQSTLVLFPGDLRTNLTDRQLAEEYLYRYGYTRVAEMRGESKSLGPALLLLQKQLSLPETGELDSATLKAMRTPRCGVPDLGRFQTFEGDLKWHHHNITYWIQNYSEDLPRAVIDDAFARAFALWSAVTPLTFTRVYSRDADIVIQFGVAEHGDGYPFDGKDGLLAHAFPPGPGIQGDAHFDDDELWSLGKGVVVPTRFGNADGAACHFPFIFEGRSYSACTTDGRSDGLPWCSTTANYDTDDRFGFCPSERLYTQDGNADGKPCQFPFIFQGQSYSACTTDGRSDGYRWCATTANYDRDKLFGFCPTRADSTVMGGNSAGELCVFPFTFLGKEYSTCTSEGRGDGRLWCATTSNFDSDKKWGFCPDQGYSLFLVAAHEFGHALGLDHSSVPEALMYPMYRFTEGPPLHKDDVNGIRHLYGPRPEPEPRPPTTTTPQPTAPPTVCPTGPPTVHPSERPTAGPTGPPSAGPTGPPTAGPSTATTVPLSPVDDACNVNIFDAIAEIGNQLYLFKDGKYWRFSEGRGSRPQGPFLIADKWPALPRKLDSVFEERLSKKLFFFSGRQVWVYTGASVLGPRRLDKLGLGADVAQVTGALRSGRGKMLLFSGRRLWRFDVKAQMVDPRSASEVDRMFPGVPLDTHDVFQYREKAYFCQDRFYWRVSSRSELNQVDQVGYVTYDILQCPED
# Procedure, shortened: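 Screening concentration 25 uM, duplicate wells, then dose series for confirmation. Cell-free enzymatic reaction measured by fluorescence intensity 1 h post-dosing; decreased signal versus DMSO taken as activity.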
# [2] = biological target: human Phosphoinositide 3-kinase alpha (PI3Ka), PIK3CA (gene 5290) (UniProt P42336); test: NVS_ENZ_hPI3Ka: NovaScreen (NVS) Enzymatic Assay for human Phosphoinositide 3-kinase alpha (PI3Ka) (AID 2283196)
# Chain of human Phosphoinositide 3-kinase alpha (PI3Ka), PIK3CA (gene 5290) (P42336 whole entry, looked up): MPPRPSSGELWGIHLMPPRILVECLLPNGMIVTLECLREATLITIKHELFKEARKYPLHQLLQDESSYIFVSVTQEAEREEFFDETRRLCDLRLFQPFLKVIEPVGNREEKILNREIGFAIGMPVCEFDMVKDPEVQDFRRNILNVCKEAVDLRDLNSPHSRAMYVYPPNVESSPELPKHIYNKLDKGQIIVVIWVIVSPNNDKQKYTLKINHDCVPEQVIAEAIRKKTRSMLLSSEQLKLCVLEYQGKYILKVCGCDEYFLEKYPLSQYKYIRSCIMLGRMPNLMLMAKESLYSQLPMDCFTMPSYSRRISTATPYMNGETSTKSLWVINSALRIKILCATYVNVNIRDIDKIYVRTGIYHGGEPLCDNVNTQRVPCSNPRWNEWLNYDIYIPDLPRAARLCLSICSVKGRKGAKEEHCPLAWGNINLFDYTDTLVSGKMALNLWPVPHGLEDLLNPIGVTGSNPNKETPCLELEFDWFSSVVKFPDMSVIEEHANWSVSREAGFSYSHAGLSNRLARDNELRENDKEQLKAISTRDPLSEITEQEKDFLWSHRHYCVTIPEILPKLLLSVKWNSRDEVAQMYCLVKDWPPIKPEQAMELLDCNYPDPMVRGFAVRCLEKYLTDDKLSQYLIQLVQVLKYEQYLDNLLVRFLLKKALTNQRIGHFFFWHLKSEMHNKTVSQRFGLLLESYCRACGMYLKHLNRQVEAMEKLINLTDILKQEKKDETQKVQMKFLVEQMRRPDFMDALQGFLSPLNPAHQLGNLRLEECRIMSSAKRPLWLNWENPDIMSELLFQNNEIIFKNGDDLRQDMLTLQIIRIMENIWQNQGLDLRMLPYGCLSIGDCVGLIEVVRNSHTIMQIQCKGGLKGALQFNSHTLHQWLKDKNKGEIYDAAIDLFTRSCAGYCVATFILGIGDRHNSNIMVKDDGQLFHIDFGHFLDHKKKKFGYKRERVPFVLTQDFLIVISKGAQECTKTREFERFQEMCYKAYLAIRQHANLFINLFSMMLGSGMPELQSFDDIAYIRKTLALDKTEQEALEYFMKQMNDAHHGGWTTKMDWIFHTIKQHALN
# Procedure, shortened: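 Duplicate single-point screen (25 uM), then singleton dose-response (max 50 uM) for compounds meeting the threshold. Cell-free kinase reaction, 1 h; fluorescent mobility-shift readout.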
# [3] = biological target: human Phosphodiesterase 4A1 (PDE4A1), PDE4A (gene 5141) (UniProt P27815); test: NVS_ENZ_hPDE4A1: NovaScreen (NVS) Enzymatic Assay for human Phosphodiesterase 4A1 (PDE4A1) (AID 2283191)
# Chain of human Phosphodiesterase 4A1 (PDE4A1), PDE4A (gene 5141) (P27815 whole entry, looked up): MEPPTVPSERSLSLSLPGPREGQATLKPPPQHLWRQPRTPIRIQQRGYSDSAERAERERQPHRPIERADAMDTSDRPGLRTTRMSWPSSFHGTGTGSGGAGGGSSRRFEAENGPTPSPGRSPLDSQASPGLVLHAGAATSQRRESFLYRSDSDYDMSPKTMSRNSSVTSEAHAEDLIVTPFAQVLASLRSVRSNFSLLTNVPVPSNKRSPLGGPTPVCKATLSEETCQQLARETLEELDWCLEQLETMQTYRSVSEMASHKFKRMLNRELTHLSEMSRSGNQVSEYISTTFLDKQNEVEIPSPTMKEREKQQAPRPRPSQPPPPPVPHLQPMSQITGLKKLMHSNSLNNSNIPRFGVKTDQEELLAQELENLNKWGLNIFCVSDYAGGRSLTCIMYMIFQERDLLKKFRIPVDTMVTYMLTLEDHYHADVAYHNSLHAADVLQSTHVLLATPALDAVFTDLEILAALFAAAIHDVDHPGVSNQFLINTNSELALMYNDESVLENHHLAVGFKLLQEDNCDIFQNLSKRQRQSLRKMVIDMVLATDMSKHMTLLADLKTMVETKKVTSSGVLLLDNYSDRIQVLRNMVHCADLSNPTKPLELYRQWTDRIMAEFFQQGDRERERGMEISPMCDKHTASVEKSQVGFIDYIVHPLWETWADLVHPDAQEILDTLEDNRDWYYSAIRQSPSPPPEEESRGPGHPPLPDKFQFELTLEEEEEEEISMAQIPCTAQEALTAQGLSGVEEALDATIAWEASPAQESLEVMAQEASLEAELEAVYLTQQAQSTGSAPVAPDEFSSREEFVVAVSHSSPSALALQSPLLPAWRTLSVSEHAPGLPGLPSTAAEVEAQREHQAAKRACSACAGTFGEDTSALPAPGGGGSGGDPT
# Procedure, shortened: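 Cell-free recombinant human PDE4A1 with fluorescent substrate; product separated by electrophoretic mobility shift, 1 h. Screened at 25 uM, then up to 50 uM in concentration-response; loss of signal fitted against DMSO.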
# PPP2CA (gene 5515) = PPP2CA (gene 5515) (UniProt P67775); test: NVS_ENZ_hPPP2CA: NovaScreen (NVS) Enzymatic Assay for human Protein Phosphatase 2 Aatalytic subunit Alpha (PPP2CA) (AID 2283199)
# Chain of PPP2CA (gene 5515) (P67775 whole entry, looked up): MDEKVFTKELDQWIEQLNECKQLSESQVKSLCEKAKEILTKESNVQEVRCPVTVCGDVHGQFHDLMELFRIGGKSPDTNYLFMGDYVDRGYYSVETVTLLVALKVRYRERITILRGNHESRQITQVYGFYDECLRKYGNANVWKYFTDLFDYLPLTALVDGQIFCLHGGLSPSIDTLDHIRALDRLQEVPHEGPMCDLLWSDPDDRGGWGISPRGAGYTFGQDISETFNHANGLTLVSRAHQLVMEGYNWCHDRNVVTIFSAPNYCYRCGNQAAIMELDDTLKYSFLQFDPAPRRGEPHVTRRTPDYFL
# Procedure, shortened: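 Recombinant human PPP2CA with fluorescent substrate; product separated from substrate by electrophoretic mobility shift, read 1.33 h after dosing. Duplicate single-point at 25 uM, then singleton concentration-response up to 50 uM; loss of signal versus DMSO.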
# [4] = biological target: human Phosphodiesterase 5 (PDE5), PDE5A (gene 8654) (UniProt O76074); test: NVS_ENZ_hPDE5: NovaScreen (NVS) Enzymatic Assay for human Phosphodiesterase 5 (PDE5) (AID 2283194)
# Procedure, shortened: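 Recombinant human PDE5 with specific substrate, read 1 h after dosing by fluorescence with electrophoretic mobility-shift separation of substrate and product. Initial single-concentration duplicate screen at 25 uM, actives followed in concentration series; loss of activity versus DMSO.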
# [5] = biological target: human Mitogen- and Stress-activated Protein Kinase-1 (Msk1), RPS6KA5 (gene 9252) (UniProt O75582); test: NVS_ENZ_hMsk1: NovaScreen (NVS) Enzymatic Assay for human Mitogen- and Stress-activated Protein Kinase-1 (Msk1) (AID 2283187)
# Chain of human Mitogen- and Stress-activated Protein Kinase-1 (Msk1), RPS6KA5 (gene 9252) (O75582 whole entry, looked up): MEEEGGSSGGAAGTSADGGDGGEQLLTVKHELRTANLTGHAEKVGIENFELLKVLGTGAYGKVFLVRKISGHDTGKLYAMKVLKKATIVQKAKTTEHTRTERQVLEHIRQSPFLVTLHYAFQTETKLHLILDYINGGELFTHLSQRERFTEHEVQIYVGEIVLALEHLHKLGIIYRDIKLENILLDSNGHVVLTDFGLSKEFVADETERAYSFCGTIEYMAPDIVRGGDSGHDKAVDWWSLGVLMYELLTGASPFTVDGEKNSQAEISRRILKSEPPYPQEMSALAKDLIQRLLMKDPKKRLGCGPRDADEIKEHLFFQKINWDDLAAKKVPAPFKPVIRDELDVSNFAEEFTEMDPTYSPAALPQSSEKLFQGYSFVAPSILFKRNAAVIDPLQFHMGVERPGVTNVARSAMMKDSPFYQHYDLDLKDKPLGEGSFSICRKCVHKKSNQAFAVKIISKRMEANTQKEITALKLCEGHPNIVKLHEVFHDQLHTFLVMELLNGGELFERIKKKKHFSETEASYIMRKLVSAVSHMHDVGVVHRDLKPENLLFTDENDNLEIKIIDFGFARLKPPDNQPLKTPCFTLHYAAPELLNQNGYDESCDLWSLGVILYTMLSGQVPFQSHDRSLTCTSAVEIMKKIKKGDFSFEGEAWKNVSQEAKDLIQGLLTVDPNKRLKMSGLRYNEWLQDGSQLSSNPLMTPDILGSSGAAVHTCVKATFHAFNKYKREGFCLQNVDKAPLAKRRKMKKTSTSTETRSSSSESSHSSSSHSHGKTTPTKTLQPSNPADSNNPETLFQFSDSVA
# Procedure, shortened: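 Recombinant kinase with fluorescent substrate; product separated by electrophoretic mobility shift, read 1 h after dosing. Screened in duplicate at 25 uM; hits (e.g. ≥30% inhibition) tested in concentration–response up to 50 uM. DMSO baseline.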
# [6] = biological target: cAMP-dependent protein kinase catalytic subunit alpha (Homo sapiens) (UniProt P17612); test: NVS_ENZ_hPKA: NovaScreen (NVS) Enzymatic Assay for human Protein Kinase A (PKA) (AID 2283192)
# Procedure, shortened: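 Recombinant human PKA with specific fluorescent substrate, product separated by electrophoretic mobility shift, read 1 h after dosing. Primary screen at 25 uM in duplicate; actives then run in concentration-response up to 50 uM, activity relative to DMSO.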
structure (smiles),measurement,setting,value
C=CCC1=C(C)C(OC(=O)C2C(C=C(C)C)C2(C)C)CC1=O (stereo not drawn),AC50,[1],0.793 µM (active)
COC(=O)c1ccccc1C(=O)OC,outcome,[2],inactive
CCOC(=O)CC(SP(=S)(OC)OC)C(=O)OCC (stereo not drawn),outcome,[1],inactive
same,outcome,[3],inactive
same,outcome,PPP2CA (gene 5515),inactive
CCOP(=S)(OCC)SCn1c(=O)oc2cc(Cl)ccc21,AC50,[3],9.57 µM (active)
same,outcome,[4],inactive
COc1nc(C)nc(NC(=O)NS(=O)(=O)c2ccccc2CCC(F)(F)F)n1,AC50,[4],25 µM (active)
same,outcome,[2],inactive
CC1COC(Cn2cncn2)(c2ccc(Oc3ccc(Cl)cc3)cc2Cl)O1 (stereo not drawn),outcome,[1],inactive
same,outcome,[4],inactive
CNC(=S)S,outcome,[5],inactive
same,outcome,[6],inactive
